What all share (assay): protein-binding microarray (PBM); PBM: ~300 nM protein, 6 mM HEPES pH 7.8, 80 mM KCl, 0.5 mM EDTA, 0.5 mM EGTA, 6% glycerol, 35 ng/ul poly-dIdC, 1% milk, 1 h, room temperature; Ap Aiptasia and Nv Nematostella (sea anemones) / Co Capsaspora / Aq Amphimedon (sponge) / Dm Drosophila / Hu human; RHD is the Rel homology domain; high values mean tight binding
Holding throughout (details): dsDNA, one strand shown

The target in one test is T1, GST-Ap-NF-kB RHD (Exaiptasia pallida (Aiptasia), UniProt A0A913YAJ5 2-422).
T1 sequence: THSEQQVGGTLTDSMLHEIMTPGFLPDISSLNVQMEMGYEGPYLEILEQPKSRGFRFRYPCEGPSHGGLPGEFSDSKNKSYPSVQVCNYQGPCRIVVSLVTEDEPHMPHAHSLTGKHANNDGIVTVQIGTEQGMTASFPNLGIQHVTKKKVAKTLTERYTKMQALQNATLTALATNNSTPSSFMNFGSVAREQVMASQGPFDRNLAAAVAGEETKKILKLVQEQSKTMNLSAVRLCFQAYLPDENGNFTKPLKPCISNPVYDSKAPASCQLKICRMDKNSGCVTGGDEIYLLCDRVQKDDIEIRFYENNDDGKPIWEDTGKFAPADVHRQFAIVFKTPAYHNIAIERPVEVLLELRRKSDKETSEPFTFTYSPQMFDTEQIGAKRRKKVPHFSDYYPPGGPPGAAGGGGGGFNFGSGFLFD

Test [1] addresses T2, GST-Nv-NF-kB (Cys allele) (Nematostella vectensis, UniProt E5G601 2-411).
T2 sequence: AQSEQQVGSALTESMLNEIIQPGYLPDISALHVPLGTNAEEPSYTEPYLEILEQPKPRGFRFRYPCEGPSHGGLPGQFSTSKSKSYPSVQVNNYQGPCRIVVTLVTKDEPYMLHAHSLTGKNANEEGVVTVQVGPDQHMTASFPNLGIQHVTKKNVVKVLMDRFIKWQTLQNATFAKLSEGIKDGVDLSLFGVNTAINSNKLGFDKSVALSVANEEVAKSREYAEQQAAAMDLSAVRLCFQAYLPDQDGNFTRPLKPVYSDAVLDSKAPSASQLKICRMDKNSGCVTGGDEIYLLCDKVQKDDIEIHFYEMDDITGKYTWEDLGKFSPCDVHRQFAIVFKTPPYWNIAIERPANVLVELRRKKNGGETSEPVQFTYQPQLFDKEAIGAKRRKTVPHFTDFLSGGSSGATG

In test [2] the target is T3, GST-Nv-NF-kB (Ser allele) (Nematostella vectensis, UniProt A7UNT2 2-411).
T3 sequence: T2 sequence with Q21R, C66S, S207N, E215Q, V217A, E225K, A268E, D399E

The target of another test is T4, GST-Co-NF-kB (Capsaspora owczarzaki, UniProt F1ARL5 200-546).
T4 sequence: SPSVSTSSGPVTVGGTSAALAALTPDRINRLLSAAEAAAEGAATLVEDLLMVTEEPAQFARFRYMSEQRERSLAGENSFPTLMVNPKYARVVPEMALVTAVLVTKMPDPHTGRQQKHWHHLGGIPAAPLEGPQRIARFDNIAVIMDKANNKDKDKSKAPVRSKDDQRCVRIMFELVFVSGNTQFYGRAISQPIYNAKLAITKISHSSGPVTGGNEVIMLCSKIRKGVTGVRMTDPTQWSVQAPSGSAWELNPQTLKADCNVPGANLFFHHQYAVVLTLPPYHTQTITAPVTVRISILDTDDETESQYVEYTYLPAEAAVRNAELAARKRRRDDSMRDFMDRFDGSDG

The target of another test is T5, GST-Dm-Relish (Drosophila melanogaster, UniProt Q94527 99-473).
T5 sequence: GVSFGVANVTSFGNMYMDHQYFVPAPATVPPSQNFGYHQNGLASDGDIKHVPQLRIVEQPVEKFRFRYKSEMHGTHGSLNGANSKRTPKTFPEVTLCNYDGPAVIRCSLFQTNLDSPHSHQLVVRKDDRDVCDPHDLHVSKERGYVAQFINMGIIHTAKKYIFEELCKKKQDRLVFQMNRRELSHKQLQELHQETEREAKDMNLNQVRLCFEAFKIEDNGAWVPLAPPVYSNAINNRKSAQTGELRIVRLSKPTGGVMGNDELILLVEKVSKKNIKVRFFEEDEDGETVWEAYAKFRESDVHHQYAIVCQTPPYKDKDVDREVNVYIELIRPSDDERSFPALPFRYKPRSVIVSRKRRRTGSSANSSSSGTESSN

Another test concerns the target T6, GST-Aq-NF-kB (Amphimedon queenslandica, UniProt A9Y5G7 2-389).
T6 sequence: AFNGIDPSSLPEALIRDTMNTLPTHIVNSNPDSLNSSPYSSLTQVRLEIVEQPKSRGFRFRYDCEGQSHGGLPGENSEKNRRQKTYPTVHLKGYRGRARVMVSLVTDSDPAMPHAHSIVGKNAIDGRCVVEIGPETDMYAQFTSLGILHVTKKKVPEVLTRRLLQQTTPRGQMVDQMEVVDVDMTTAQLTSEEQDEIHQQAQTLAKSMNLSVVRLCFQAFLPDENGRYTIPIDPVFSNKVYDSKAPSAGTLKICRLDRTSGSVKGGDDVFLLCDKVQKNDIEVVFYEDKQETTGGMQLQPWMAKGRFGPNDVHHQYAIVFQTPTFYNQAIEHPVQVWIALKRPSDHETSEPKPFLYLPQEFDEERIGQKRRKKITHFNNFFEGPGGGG

For another test, the target named is GST-Hu-p50 (Homo sapiens, UniProt P19838 7-356).

Residue numbers refer to the chain shown, from its start.

GST-Hu-p50, sequence (P19838 7-356): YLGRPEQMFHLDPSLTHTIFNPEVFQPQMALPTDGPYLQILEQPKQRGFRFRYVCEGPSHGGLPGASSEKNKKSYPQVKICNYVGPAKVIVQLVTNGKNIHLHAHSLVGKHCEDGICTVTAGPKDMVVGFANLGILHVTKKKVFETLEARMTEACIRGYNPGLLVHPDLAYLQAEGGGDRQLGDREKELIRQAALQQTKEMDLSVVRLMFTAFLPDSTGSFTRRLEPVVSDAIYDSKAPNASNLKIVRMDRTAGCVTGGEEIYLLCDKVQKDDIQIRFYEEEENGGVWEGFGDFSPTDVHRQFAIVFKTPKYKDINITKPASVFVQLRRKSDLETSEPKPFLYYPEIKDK

As to “CCGATTAACATCAGGAACTTCCCTGATGTTAATCGGGTCTTGATTCGCTTGACGCTGCTG”, the binding signal came to 4.62 z-score in the test with GST-Ap-NF-kB RHD; 5.28 z-score in test [1]; 3.16 z-score in test [2]; 1.73 z-score in the test with GST-Co-NF-kB; 4.4 z-score in the test with GST-Dm-Relish; 7.58 z-score with GST-Aq-NF-kB. The binding signal with GST-Hu-p50 was 3.6 z-score.

Take “CCGATTAACATCAAGGGAATTTCTGATGTTAATCGGGTCTTGATTCGCTTGACGCTGCTG”: the binding signal in the test with GST-Ap-NF-kB RHD came out at 6.34 z-score; in test [1], 8.61 z-score; in test [2], 8.46 z-score; in the test with GST-Co-NF-kB, 4.25 z-score; with GST-Dm-Relish, 5.45 z-score; with GST-Aq-NF-kB, 7.24 z-score. Moreover, the binding signal with GST-Hu-p50 was 5.75 z-score.

Consider “CCGATTAACATCACTAAATCCCCTGATGTTAATCGGGTCTTGATTCGCTTGACGCTGCTG”, for which the binding signal with GST-Ap-NF-kB RHD was determined as 6.91 z-score; in test [1], 7.06 z-score; in test [2] it was 9.63 z-score; in the test with GST-Co-NF-kB, 3.45 z-score; in the test with GST-Dm-Relish, 6.49 z-score; in the test with GST-Aq-NF-kB it was 5.34 z-score. This sequence came in with a binding signal with GST-Hu-p50 of 6.6 z-score.

Take “CCGATTAACATCAGGGGGAACTATGATGTTAATCGGGTCTTGATTCGCTTGACGCTGCTG”: the binding signal turned out to be 6.91 z-score in the test with GST-Ap-NF-kB RHD; 5.64 z-score in test [1]; 7.61 z-score in test [2]; 9.06 z-score with GST-Co-NF-kB; 4.89 z-score with GST-Dm-Relish; 4.97 z-score in the test with GST-Aq-NF-kB. For the same sequence, in the test with GST-Hu-p50, the binding signal came out at 5.9 z-score.

For the sequence “CCGATTAACATCACGGTATTCCCTGATGTTAATCGGGTCTTGATTCGCTTGACGCTGCTG”, the binding signal with GST-Ap-NF-kB RHD is 4.35 z-score; in test [1], 3.63 z-score; in test [2] it was 3.91 z-score; in the test with GST-Co-NF-kB it was 3.34 z-score; with GST-Dm-Relish, 6.53 z-score; in the test with GST-Aq-NF-kB, 6 z-score. For the same sequence, the binding signal with GST-Hu-p50 came to 1.52 z-score.

In the case of “CCGATTAACATCAAGGGGGATTCTGATGTTAATCGGGTCTTGATTCGCTTGACGCTGCTG”, the binding signal with GST-Ap-NF-kB RHD was found to be 9.03 z-score; in test [1] it was 8.85 z-score; in test [2] it was 10.3 z-score; with GST-Co-NF-kB it was 4.93 z-score; with GST-Dm-Relish it was 8.21 z-score; in the test with GST-Aq-NF-kB it was 7.13 z-score. The sequence further gave a binding signal in the test with GST-Hu-p50 of 7.71 z-score.

Turning to “CCGATTAACATCAAGAACCCCCTTGATGTTAATCGGGTCTTGATTCGCTTGACGCTGCTG”, the binding signal with GST-Ap-NF-kB RHD was determined as 7.4 z-score; in test [1], 6.12 z-score; in test [2], 7.11 z-score; in the test with GST-Co-NF-kB, 1.5 z-score; with GST-Dm-Relish, 8.56 z-score; in the test with GST-Aq-NF-kB, 6.48 z-score. Further, the binding signal with GST-Hu-p50 amounted to 6.86 z-score.

On to “CCGATTAACATCAAATTTCCCTATGATGTTAATCGGGTCTTGATTCGCTTGACGCTGCTG”, for which the binding signal with GST-Ap-NF-kB RHD was found to be 4.13 z-score; in test [1] it was 6.5 z-score; in test [2] it was 6.37 z-score; with GST-Co-NF-kB it was 3.02 z-score; with GST-Dm-Relish, 2.55 z-score; in the test with GST-Aq-NF-kB, 6.3 z-score. This sequence also returned a binding signal with GST-Hu-p50 of 5.04 z-score.

With “CCGATTAACATCAGGGAAAACTATGATGTTAATCGGGTCTTGATTCGCTTGACGCTGCTG”, the binding signal with GST-Ap-NF-kB RHD stood at 3.76 z-score; in test [1] it was 5.55 z-score; in test [2], 7.33 z-score; with GST-Co-NF-kB, 5.67 z-score; with GST-Dm-Relish, 1.67 z-score; with GST-Aq-NF-kB, 4.07 z-score. This sequence also gave a binding signal with GST-Hu-p50 of 4.03 z-score.

Turning to “CCGATTAACATCAAGAAGTCCCCTGATGTTAATCGGGTCTTGATTCGCTTGACGCTGCTG”, the binding signal with GST-Ap-NF-kB RHD is 7.72 z-score; in test [1] it was 7.86 z-score; in test [2], 7.55 z-score; in the test with GST-Co-NF-kB, 3.14 z-score; with GST-Dm-Relish it was 7.58 z-score; with GST-Aq-NF-kB, 6.79 z-score. The binding signal with GST-Hu-p50 was determined as 6.73 z-score.

Consider “CCGATTAACATCAGGGAAAGCACTGATGTTAATCGGGTCTTGATTCGCTTGACGCTGCTG”, for which the binding signal with GST-Ap-NF-kB RHD came to 3.61 z-score; in test [1] it was 4.73 z-score; in test [2], 3.86 z-score; with GST-Co-NF-kB, 2.69 z-score; with GST-Dm-Relish, 6.76 z-score; with GST-Aq-NF-kB it was 6.5 z-score. For the same sequence, in the test with GST-Hu-p50, the binding signal is 3.98 z-score.

“CCGATTAACATCAGATATTCCCCTGATGTTAATCGGGTCTTGATTCGCTTGACGCTGCTG”: the binding signal with GST-Ap-NF-kB RHD turned out to be 7.71 z-score; in test [1], 9.63 z-score; in test [2] it was 8.71 z-score; with GST-Co-NF-kB it was 8.17 z-score; with GST-Dm-Relish it was 5.36 z-score; with GST-Aq-NF-kB, 7.31 z-score. In addition, in the test with GST-Hu-p50, the binding signal worked out at 5.94 z-score.

The record behind these values is publication PMC5700166.
